Measurements reported in PubChem BioAssay AID589 (National Center for Advancing Translational Sciences (NCATS), 2007).
In all, about 59,000 compounds went through this assay and about 6,200 (11%) were called active. Not shown: some 9% with an inconclusive outcome. Cut-off read from the data, not from the text of the source: active = max dye-equivalent concentration above about 10 nM; inconclusive = mostly about 1.1 nM to 9.6 nM; inactive = weaker than that. This excerpt belongs to a sample that is enriched for actives.

Assay: qHTS Assay for Spectroscopic Profiling in 4-MU Spectral Region
Conditions: compound autofluorescence, 340/450 nm, 4-MU equivalents; hits give high values
Summary of the method: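 Compounds in 100 mM Tris, pH 8.0, incubated 15 min at room temperature, then fluorescence read at 340 nm excitation/450 nm emission. Signal converted to 4-MU dye-equivalent concentration using an on-plate six-point 4-MU standard curve.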

Max dye-equivalent concentration, active:
CC(=O)N1CCC(C(=O)Nc2nc(-c3ccccc3)ns2)CC1 1800 nM
CC(C)c1nc(N2CCOCC2)c(C#N)c2c1COC(C)(C)C2 140 nM
CCOC(=O)C1=C(C)NC(C)=C(C(=O)OCC)C1c1ccccn1 290 nM
COc1ccc(N2C(=O)c3cccc4cccc(c34)C2=O)nn1 160 nM
COc1ccc2c(CC(=O)Nc3nnc(C4CC4)s3)coc2c1 11 nM
CCOC(=O)c1[nH]c2ccc(C)cc2c1N=C(C)N(C)C 31 nM
O=C1c2ccccc2C(O)N1Cc1ccccc1 (stereo unspecified) 25 nM
CC1CCc2c(sc3c2C2=NS(=O)(=O)CCN2C=N3)C1 (stereo unspecified) 26 nM
Cc1cc(C)c2nc(N3CCCC3)c(C#N)cc2c1 130 nM
COc1ccccc1Cc1nc(-c2ccc(C)cc2)no1 16 nM
COc1ccc(-c2cc3ccc(OCc4nn[nH]n4)cc3oc2=O)cc1 8100 nM
CCOC(=O)c1[nH]c2ccc(OC)cc2c1NC(=O)CCN1CCN(Cc2ccccc2)CC1 57 nM
CCOc1cc(NC(=O)c2ccco2)c(OCC)cc1NC(=O)COc1ccccc1 85 nM
CCOc1ccccc1C1C(C(=O)OC)=CN(C)C=C1C(=O)OC 10000 nM
COCCCNC(=O)CSc1nc2ccc(N3CCOCC3)cc2c(=O)n1CCc1ccccc1 54 nM
CC(C)C(NC(=O)OCc1ccccc1)C(=O)OCC(=O)N1C(C)CCCC1C (stereo unspecified) 37 nM
Cc1cc(C)c2c(n1)nn1c(N3CCOCC3)cc(C)nc21 6300 nM
CCCOC(=O)C1=C(C)NC2=C(C(=O)C(C(=O)OC)C(C)C2)C1c1ccc(N(C)C)cc1 (stereo unspecified) 23 nM

Max dye-equivalent concentration, inactive:
O=C(O)c1ccc(C(=O)c2ccccc2C(=O)O)cc1C(=O)O
COc1cccc(OC)c1OCCN1CCN(C(=O)c2ccco2)CC1
O=C(CNCCO)NC12CC3CC(CC(C3)C1)C2
CC(=O)N1CCN(CCN=CC2=C(O)CC(C)(C)CC2=O)CC1
O=C(Nc1ccccc1)Nc1ccccc1C(=O)NCc1ccco1
O=C(CSc1nc2ccccc2o1)N1CCN(c2ccccc2)CC1
OCc1nc(CO)n(Cc2ccccc2)n1
O=c1[nH]c(CSc2ncc(-c3ccc(F)cc3)n2Cc2ccco2)nc2ccccc12
Cn1c(CC(=O)Nc2ccccc2)nnc1SCC(=O)c1ccccc1
CCOc1ccc(-n2c(SC(C)C(=O)OC)nc3c(c2=O)SCC3)cc1 (stereo unspecified)
Cc1ccccc1-c1nnn(CC(=O)c2ccc(S(=O)(=O)N3CCCC3)cc2)n1
COc1ccc(Cc2nnc(NC(=O)Cc3cccs3)s2)cc1
COc1ccc(Br)c2c1C[C@H](C(=O)O)CC2
Cc1cc(NC(=O)COC(=O)c2ccc(F)c(S(=O)(=O)N3CCOCC3)c2)no1
COC(=O)Cc1csc(Nc2c(C)n(C)n(-c3ccccc3)c2=O)n1
CC1=C(C(=O)Nc2ccccc2)C(c2cccs2)C(C#N)=C(SCC#N)N1 (stereo unspecified)
Cc1ccnc(N2CCC(C(=O)NC3CCCCCC3)CC2)n1
CNC(=O)Nc1cc(C(C)(C)C)no1
Cc1cccc(NC(=O)C2CCCN2S(=O)(=O)c2ccc(F)cc2)c1C (stereo unspecified)
C=CCNc1nnc(C)c2ccccc12
Cc1ccc(C(CC(=O)O)Nc2nc(N3CCCCC3)nc(N3CCCCC3)n2)cc1 (stereo unspecified)
COCCNC(=O)c1ccccc1-c1nc(-c2ccccc2Cl)no1
Cc1cc(C)c2cc(CN(Cc3cccs3)Cc3nnnn3CC3CCCO3)c(=O)[nH]c2c1 (stereo unspecified)
CCOc1ccccc1C(=O)NCCCn1ccnc1
CCCCNC(=O)c1c[nH]c2ccc(S(=O)(=O)Nc3ccc(OCC)cc3)cc2c1=O
Clc1ccc(C(c2ccc(Cl)cc2)n2cc[n+](C[C@@H](OCc3ccc(Cl)cc3Cl)c3ccc(Cl)cc3Cl)c2)cc1
Cc1ccc(S(=O)(=O)N2CCC(C(=O)N[C@@H](C)C(=O)NCc3ccccc3)CC2)cc1
CCCn1c(=O)c2[nH]c(-c3ccc(OCC(=O)NCCN)cc3)nc2n(CCC)c1=O
COc1ccc(/C(O)=C2/C(=O)C(=O)N(CCCN(C)C)C2c2ccccc2)cc1OC (stereo unspecified)
COCCCN1C(=O)C(=O)/C(=C(/O)c2ccc3c(c2)CC(C)O3)C1c1cccnc1 (stereo unspecified)
CCOC(=O)c1cc2n(c1C)-c1ccccc1C2=O
COc1ccc(-c2nnc(SC(C)C#N)o2)cc1 (stereo unspecified)
CC[C@]1(O)CC2CN(CCc3c([nH]c4ccccc34)[C@@](C(=O)OC)(c3cc4c(cc3OC)N(C=O)[C@H]3[C@@](O)(C(=O)OC)[C@H](OC(C)=O)[C@]5(CC)C=CCN6CC[C@]43[C@@H]65)C2)C1 (stereo partly specified)
FC(F)(F)c1ccccc1-c1nc(-n2ccnc2)c2ccccc2n1
CCCCCN(C(=O)NC(=O)Nc1ccccc1OC)S(C)(=O)=O
COC(=O)Cc1nc2ccccc2[nH]1
N#CNC1=NCN(CCc2ccccc2)CN1
CC(C)N(C(=O)COC(=O)c1ccccc1C(=O)N1CCN(c2ccc(F)cc2)CC1)C(C)C
O=c1cnc2cnc(Nc3ccccc3)nc2n1Cc1ccc(F)cc1
c1ccc2sc(SCCSc3nc4ccccc4s3)nc2c1
COc1ccccc1CNc1ncnc2ccc(-c3ccc4c(c3)OCO4)cc12
CCSc1nc(=S)n(CC)c(C)c1C(C)=O
CCCC(CCC(=O)OC)(C(=O)OCC)c1csc(N)n1 (stereo unspecified)
CCOC(=O)CSc1nnc(CNc2ccc(F)cc2)o1
CC1CCCC(NC(=O)CSc2nccn2C)C1C (stereo unspecified)
O=C(CCN1C(=O)c2ccncc2C1=O)Nc1ccc2c(c1)OCCO2
Cc1ccc(C(C(=O)NCc2ccco2)N(CC2CCCO2)C(=O)Cn2nnc3ccccc32)cc1 (stereo unspecified)
Nc1ccc(SCCN2C(=O)c3ccccc3C2=O)cc1
CC1=NCCN1S(=O)(=O)c1ccc(Br)c(C)c1
COC(=O)C1(S(=O)(=O)C2(C(=O)OC)CCCC2)CCCC1
CC(C)NS(=O)(=O)c1ccc(CCC(=O)N2CCOCC2)cc1
CC(C)c1cc(CN(C)C)c(O)c(C(C)(C)C)c1
CC(=O)c1c(N2CCOCC2)nc(=S)n(Cc2ccccc2)c1C
Cc1cc(C)c2c(c1)cc(C)c1nnc(SCC(=O)Nc3cc(C)on3)n12
COC(=O)[C@@H]1[C@H]2C[C@H]3c4[nH]c5cc(OC)ccc5c4CCN3C[C@@H]2C[C@@H](OC(=O)c2cc(OC)c(OC)c(OC)c2)[C@@H]1OC
Nc1cc(=O)nc(SCc2ccccc2)n1Cc1ccco1
CCOC(=O)N1CCN(S(=O)(=O)c2cc3c(cc2C)NC(=O)CO3)CC1
COc1ccc(-c2csc(N3CCN(Cc4ccc5c(c4)OCO5)CC3)n2)cc1
CC(=O)c1cc(-c2ccccc2)[nH]c1N1CCCC1
Cc1ccc2[nH]c3c(c2c1)CN(C(=O)CN1CCN(c2ccccc2)CC1)CC3
CC(=O)N1CCN(C(=O)Nc2cccc(C(F)(F)F)c2)CC1
O=C(/C=N/O)Nc1ccccc1
O=C(OCc1cc2ccccc2[nH]c1=O)c1cccnc1
COc1ccc(C(=O)NC(=O)CSc2nnc(-c3ccco3)n2-c2ccccc2)cc1
Cc1ccc2nc(S(=O)(=O)O)[nH]c2c1
c1ccc(-c2nnc3n2NC(c2ccc4c(c2)OCO4)S3)cc1 (stereo unspecified)
COc1ccc(Oc2ncc3nc(C)c(=O)n(-c4ccccc4)c3n2)cc1
CC1Oc2ccccc2N(Cc2cccnc2)C1=O (stereo unspecified)
NC1(C(=O)OCc2ccccc2)CCCC1
CCOc1ccc(NCCC(=O)c2ccc3c(c2)OCO3)cc1
COc1ccc(-c2cc(C(F)(F)F)nc(SCCC(=O)NCc3ccco3)n2)cc1
COc1cc(C2C3C(=O)N(c4ccccc4)C(=O)C3ON2c2ccccc2)ccc1O (stereo unspecified)
Cn1c(COc2ccc(Cl)cc2)nc2ccccc2c1=O
Cc1ccccc1-c1nc(N(C)Cc2ccco2)c2ccccc2n1
Cn1c(C(=O)NCCN2CCc3ccccc3C2)cc2c(=O)[nH]c3ccccc3c21
Cc1ccc(OCCCC(=O)N2CCOCC2)c(C)c1
O=C(Cn1nnc(-c2ccc3c(c2)OCO3)n1)NCc1ccco1
O=C(NCc1ccc(Cl)cc1)c1cc2c(nc3sccn32)s1
CCOC(=O)c1sc(NC(=S)n2cc(C)cn2)c(C(=O)OCC)c1C
Cc1ccccc1CSc1nnc(-c2ccccn2)n1N
CCOc1cc(C(=O)N2CCc3cc(OC)c(OC)cc3C2)ccc1OC(F)F
Cc1cc(C)n2nc(C(=O)Oc3ccc4c(c3)OCO4)nc2n1
O=c1c2[nH]c3ccc(Cl)cc3c2ncn1Cc1ccccn1
